Consider twelve compounds from ChEMBL document CHEMBL1961873, “Compounds: GSK PKIS; Assays: Nanosyn kinase panel” (2012).

Experiment [1] addresses Casein kinase I isoform gamma-2 (Homo sapiens) (UniProt P78368). To be noted: at 1 µM.
The target in experiment [2] is Casein kinase I isoform gamma-3 (Homo sapiens) (UniProt Q9Y6M4). To be noted: at 0.1 µM.
For experiment [3] the target is unchanged. To be noted: at 1 µM.
In experiment [4] the target is Cyclin-dependent kinase 1 (Homo sapiens) (UniProt P06493). As to conditions: at 0.1 µM.
Experiment [5] shares this target. As to conditions: at 1 µM.
Experiment [6] addresses Cyclin-dependent kinase 2 (Homo sapiens) (UniProt P24941). As to conditions: at 0.1 µM.
Experiment [7] shares this target. As to conditions: at 1 µM.
Experiment [8] shares this target. To be noted: at 0.1 µM. This is another data set of the same source.
Experiment [9] has the same target. To be noted: at 1 µM. The source holds these as a separate data set.
Experiment [10] deals with T1, CDK3/Cyclin E (Homo sapiens) (UniProt P24864+Q00526). To be noted: at 0.1 µM.
Experiment [11] has as its target T1, CDK3/Cyclin E (Homo sapiens). As to conditions: at 1 µM.
Experiment [12] concerns the target Cyclin-dependent kinase 4 (Homo sapiens) (UniProt P11802). To be noted: at 0.1 µM.
Experiment [13] shares this target. As to conditions: at 1 µM.
Experiment [14] concerns the target Cyclin-dependent kinase 5 (Homo sapiens) (UniProt Q00535). To be noted: at 0.1 µM.
For experiment [15] the target is unchanged. As to conditions: at 1 µM.
In experiment [16] the target is Cyclin-dependent kinase 6 (Homo sapiens) (UniProt Q00534). To be noted: at 0.1 µM.
The target is the same in experiment [17]. As to conditions: at 1 µM.
In experiment [18] the target is Dual specificity protein kinase CLK2 (Homo sapiens) (UniProt P49760). As to conditions: at 0.1 µM.
The target is the same in experiment [19]. As to conditions: at 1 µM.
For experiment [20], the target named is Dual specificity protein kinase CLK3 (Homo sapiens) (UniProt P49761). As to conditions: at 0.1 µM.

SMILES strings stand for the structures.

Sequence of Dual specificity protein kinase CLK3 (Homo sapiens) (P49761 whole entry, looked up): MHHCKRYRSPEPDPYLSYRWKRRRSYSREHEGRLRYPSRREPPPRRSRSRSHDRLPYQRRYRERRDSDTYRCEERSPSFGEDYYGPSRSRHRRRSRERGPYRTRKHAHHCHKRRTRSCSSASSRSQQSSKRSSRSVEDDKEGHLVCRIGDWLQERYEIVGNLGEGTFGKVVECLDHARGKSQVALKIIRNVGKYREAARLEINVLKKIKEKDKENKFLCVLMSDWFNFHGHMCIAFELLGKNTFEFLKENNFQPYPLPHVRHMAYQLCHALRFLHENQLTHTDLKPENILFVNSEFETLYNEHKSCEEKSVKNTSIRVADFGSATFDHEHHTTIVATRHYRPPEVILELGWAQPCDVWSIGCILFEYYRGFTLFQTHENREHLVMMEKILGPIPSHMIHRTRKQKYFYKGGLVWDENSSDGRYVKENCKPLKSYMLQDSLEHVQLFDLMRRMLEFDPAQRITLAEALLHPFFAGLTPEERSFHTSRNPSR
T1 sequence (P24864 whole entry, looked up): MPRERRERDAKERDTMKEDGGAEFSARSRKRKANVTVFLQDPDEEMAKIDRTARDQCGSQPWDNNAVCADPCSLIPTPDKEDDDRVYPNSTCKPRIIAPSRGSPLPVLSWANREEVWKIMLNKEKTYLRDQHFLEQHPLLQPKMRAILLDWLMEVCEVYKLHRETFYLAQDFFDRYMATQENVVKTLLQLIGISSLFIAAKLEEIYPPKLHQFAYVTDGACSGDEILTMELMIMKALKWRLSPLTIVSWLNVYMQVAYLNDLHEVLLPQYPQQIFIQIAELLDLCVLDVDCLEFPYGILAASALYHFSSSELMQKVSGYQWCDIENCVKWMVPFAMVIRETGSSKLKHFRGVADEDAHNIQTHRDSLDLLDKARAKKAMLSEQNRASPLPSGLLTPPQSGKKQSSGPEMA
T1 sequence (Q00526 whole entry, looked up): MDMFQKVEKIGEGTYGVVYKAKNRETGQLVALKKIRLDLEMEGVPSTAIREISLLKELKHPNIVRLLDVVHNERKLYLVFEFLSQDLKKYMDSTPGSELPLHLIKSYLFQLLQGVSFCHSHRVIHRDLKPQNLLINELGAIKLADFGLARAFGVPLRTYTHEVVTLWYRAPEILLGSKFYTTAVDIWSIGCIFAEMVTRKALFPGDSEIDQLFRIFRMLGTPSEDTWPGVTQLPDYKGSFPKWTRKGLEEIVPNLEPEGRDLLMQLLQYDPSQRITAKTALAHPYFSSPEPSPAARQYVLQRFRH
Sequence of Dual specificity protein kinase CLK2 (Homo sapiens) (P49760 whole entry, looked up): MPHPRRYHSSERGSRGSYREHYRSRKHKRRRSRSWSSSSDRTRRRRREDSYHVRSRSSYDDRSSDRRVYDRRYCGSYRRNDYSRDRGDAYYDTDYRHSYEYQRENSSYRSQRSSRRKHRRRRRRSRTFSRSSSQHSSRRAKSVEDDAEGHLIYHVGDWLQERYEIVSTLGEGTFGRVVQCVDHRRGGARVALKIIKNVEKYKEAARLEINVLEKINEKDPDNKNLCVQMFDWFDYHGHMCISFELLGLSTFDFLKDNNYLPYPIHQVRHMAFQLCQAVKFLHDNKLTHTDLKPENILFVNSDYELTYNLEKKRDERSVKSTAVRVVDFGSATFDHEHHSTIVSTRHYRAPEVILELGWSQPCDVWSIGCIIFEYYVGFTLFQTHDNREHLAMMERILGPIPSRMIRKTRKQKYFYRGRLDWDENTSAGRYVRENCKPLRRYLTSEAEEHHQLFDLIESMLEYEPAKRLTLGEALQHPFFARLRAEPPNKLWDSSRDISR
Sequence of Casein kinase I isoform gamma-2 (Homo sapiens) (P78368 whole entry, looked up, canonical isoform): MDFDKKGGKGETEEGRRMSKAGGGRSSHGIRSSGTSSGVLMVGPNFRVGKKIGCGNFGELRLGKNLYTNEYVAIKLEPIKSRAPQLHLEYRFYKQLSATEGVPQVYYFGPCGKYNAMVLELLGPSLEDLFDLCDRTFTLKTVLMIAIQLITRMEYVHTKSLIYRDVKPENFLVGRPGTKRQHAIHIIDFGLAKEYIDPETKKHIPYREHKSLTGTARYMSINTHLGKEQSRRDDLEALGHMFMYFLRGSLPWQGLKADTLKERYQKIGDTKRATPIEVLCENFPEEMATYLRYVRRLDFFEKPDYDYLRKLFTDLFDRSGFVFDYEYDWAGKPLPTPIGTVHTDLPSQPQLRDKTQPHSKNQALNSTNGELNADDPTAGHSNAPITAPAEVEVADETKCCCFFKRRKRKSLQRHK
Sequence of Cyclin-dependent kinase 6 (Homo sapiens) (Q00534 whole entry): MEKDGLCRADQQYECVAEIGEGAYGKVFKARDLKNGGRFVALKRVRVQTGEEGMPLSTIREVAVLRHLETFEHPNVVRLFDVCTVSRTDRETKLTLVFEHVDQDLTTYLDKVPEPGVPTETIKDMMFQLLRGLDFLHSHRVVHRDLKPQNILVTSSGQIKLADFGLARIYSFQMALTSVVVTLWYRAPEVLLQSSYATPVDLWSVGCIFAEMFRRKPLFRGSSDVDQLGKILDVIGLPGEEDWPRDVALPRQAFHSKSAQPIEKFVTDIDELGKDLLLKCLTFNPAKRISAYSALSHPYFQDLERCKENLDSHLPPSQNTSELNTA
Sequence of Cyclin-dependent kinase 4 (Homo sapiens) (P11802 whole entry): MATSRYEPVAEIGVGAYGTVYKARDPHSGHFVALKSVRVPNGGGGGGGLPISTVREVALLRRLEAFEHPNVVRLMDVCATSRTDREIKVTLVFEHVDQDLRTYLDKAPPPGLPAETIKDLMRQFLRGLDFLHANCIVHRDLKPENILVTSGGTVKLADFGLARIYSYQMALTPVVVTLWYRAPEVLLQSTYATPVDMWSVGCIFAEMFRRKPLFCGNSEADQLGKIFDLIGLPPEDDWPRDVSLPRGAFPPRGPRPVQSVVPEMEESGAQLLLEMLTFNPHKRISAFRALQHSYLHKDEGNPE
Sequence of Cyclin-dependent kinase 5 (Homo sapiens) (Q00535 whole entry, looked up): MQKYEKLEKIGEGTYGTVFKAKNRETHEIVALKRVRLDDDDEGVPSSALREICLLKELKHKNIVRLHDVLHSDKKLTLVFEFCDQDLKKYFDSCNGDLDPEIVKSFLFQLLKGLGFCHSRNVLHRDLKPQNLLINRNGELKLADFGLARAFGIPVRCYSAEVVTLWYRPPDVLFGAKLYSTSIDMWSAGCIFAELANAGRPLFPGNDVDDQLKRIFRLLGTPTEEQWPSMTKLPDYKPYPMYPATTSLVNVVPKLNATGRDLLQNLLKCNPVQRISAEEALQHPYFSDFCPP
Sequence of Cyclin-dependent kinase 1 (Homo sapiens) (P06493 whole entry, looked up): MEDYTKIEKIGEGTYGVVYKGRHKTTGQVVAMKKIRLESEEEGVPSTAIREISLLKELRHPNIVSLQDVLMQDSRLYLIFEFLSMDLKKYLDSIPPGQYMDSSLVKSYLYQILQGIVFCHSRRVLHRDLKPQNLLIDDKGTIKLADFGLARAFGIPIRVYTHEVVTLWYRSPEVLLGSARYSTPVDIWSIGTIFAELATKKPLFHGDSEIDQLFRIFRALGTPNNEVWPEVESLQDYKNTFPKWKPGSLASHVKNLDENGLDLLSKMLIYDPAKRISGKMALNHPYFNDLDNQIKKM
Sequence of Casein kinase I isoform gamma-3 (Homo sapiens) (Q9Y6M4 whole entry, looked up, canonical isoform): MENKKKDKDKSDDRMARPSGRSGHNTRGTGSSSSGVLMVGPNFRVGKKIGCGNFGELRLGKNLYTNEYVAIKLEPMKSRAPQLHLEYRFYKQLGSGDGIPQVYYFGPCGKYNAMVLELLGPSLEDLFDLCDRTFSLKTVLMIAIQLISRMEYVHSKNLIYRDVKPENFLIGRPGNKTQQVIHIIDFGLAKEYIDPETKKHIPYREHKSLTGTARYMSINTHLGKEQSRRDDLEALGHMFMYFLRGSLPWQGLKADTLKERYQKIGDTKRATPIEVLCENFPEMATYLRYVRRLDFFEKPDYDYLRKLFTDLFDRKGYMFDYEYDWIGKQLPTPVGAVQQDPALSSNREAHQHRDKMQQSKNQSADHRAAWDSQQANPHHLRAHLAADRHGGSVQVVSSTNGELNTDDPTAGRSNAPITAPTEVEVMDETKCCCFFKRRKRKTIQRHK

A word on the inhibition: it is the drop in the measured response relative to a control, in per cent. In the case of `[O-][S+]1CCN(Cc2ccc(-c3ccc4ncnc(Nc5ccc(OCc6cccc(F)c6)c(Cl)c5)c4c3)o2)CC1`, the inhibition in experiment [1] is 5.36%; in experiment [2], 4.15%; in [3], 2.36%; in experiment [4], 2.01%; in [5] it was -1.04%; in [6] it was 3.62%. Also, the inhibition in experiment [7] is 4.32%; in [8], 5.35%; in experiment [9], 6.57%; in experiment [10], 0.55%; in [11] it was -2.03%; in [12], 3.89%. Further, the inhibition stood at 6.99% in [13]; 4% in experiment [14]; 3.88% in experiment [15]; 0.87% in [16]; 3.99% in experiment [17]; 1.02% in [18]. The inhibition is -0.02% in experiment [19] and 1.18% in experiment [20].

On to `CCn1c(-c2nonc2N)nc2c(C#CC(C)(C)O)ncc(OC3CCNCC3)c21`, for which the inhibition in experiment [1] is 3.98%; in experiment [2], 2.65%; in experiment [3] it was 3.15%; in experiment [4] it was 2.33%; in experiment [5] it was 2.34%; in [6], 3.56%. Further, the inhibition was 1.76% in experiment [7]; 1.95% in experiment [8]; 3.09% in [9]; -1.98% in experiment [10]; -2.14% in experiment [11]; 2.68% in [12]. Further, the inhibition in experiment [13] is 3.11%; in experiment [14], 0.91%; in experiment [15], 2.08%; in [16], -2.96%; in experiment [17], -1.44%; in [18], 2.21%. Also, the inhibition in experiment [19] was 18%; in [20], 0.62%.

Consider `COC(=O)Nc1nc2ccc(Oc3ccc(NC(=O)Nc4cccc(Cl)c4)cc3)cc2[nH]1`, for which the inhibition in experiment [1] was 1.64%; in experiment [2] it was 0.53%; in [3], 1.25%; in experiment [4] it was -0.02%; in experiment [5] it was 0%; in experiment [6] it was -0.3%. The inhibition is -1.22% in experiment [7]; 1.4% in [8]; 0.48% in experiment [9]; 1.02% in experiment [10]; -0.43% in [11]; 0.18% in experiment [12]. In addition, the inhibition in experiment [13] is 0.01%; in experiment [14] it was 0.3%; in experiment [15], -0.49%; in experiment [16] it was -0.37%; in [17], 3.51%; in experiment [18], -1.9%. In addition, the inhibition is -1.67% in experiment [19] and 0.01% in experiment [20].

For `Fc1ccc(-c2cc(-c3c[nH]nc3-c3ccccn3)ccn2)cc1`, the inhibition is 6.19% in experiment [1]; 4.09% in [2]; 6.73% in experiment [3]; 0.86% in experiment [4]; -0.63% in experiment [5]; 2.51% in [6]. In addition, the inhibition is 5.92% in experiment [7]; 2.72% in [8]; 3.29% in [9]; 2.03% in experiment [10]; -1.83% in experiment [11]; 1.98% in [12]. In addition, the inhibition in experiment [13] is 1.18%; in experiment [14] it was -0.24%; in experiment [15], -1.54%; in experiment [16] it was -0.57%; in experiment [17], 2.29%; in experiment [18], 2.53%. The inhibition in experiment [19] is 2.71%; in [20], 1.32%.

For the compound `CCn1cc(-c2ccnc3[nH]ccc23)c(-c2cccc(NC(=O)Nc3ccc(OCc4ccccc4)cc3)c2)n1`, the inhibition was 1.8% in experiment [1]; -0.46% in [2]; 0.79% in experiment [3]; 0.04% in experiment [4]; 0.38% in experiment [5]; -0.95% in experiment [6]. For the same compound, the inhibition in [7] was -1.61%; in [8], -0.54%; in experiment [9], -2.22%; in [10], 0.47%; in experiment [11], -2.23%; in experiment [12] it was 1.32%. Moreover, the inhibition was -0.47% in [13]; -0.05% in experiment [14]; -0.93% in experiment [15]; -2.8% in [16]; -4.5% in experiment [17]; -0.56% in experiment [18]. For the same compound, the values for the inhibition in [19] and in experiment [20] were -2.09% and -0.94%, respectively.

For the compound `CNC(=O)c1cccc(C#Cc2cncnc2Nc2ccc(OCc3cccc(F)c3)c(Cl)c2)c1`, the inhibition is 1.26% in experiment [1]; 2.38% in [2]; 0.88% in experiment [3]; 0.46% in experiment [4]; 2.85% in experiment [5]; -0.2% in experiment [6]. Besides, the inhibition in [7] stood at 6.57%; in [8], 4.58%; in [9] it was 4.27%; in [10] it was 2.79%; in experiment [11], 3.72%; in experiment [12], 2.35%. Besides, the inhibition in experiment [13] turned out to be 3.08%; in [14], 1.3%; in [15] it was 2.33%; in experiment [16], 4.83%; in experiment [17], 1.6%; in [18] it was 0.38%. Also, the inhibition in experiment [19] was 2.72%; in experiment [20], -0.87%.

Take `CNC(=O)c1cncc(/C=C/c2ccccc2Cl)c1`: the inhibition in experiment [1] is -0.77%; in [2], 0.25%; in experiment [3], -0.89%; in experiment [4] it was 0.47%; in experiment [5], 3.2%; in [6] it was 0.6%. Also, the inhibition was -0.73% in [7]; -0.47% in [8]; 0.52% in experiment [9]; 0.31% in [10]; -0.07% in experiment [11]; -1.43% in experiment [12]. Further, the inhibition was -0.33% in experiment [13]; 0.19% in experiment [14]; 2% in [15]; 2.81% in [16]; -1.1% in experiment [17]; -0.38% in experiment [18]. Besides, the results for the inhibition in experiment [19] and in experiment [20] were 0.35% and -0.85%, respectively.

As for `N#Cc1c(NC(=O)c2ccc(F)cc2)sc2c1CCCC2`, the inhibition in experiment [1] is 0.5%; in experiment [2] it was 0.26%; in experiment [3] it was -1.32%; in [4], -0.03%; in [5] it was -0.31%; in experiment [6], 0.4%. In addition, the inhibition in experiment [7] was -1.07%; in experiment [8] it was 0.42%; in [9], 1.03%; in experiment [10], 0.87%; in experiment [11] it was -1.72%; in [12] it was 0.38%. Further, the inhibition in experiment [13] is 1.59%; in experiment [14], 0.42%; in experiment [15] it was 0.28%; in experiment [16], -1.23%; in [17] it was -0.13%; in [18] it was -1%. In addition, the inhibition was found to be 1.4% in experiment [19] and 0.44% in [20].

For `CS(=O)(=O)CCNCc1coc(-c2ccc3ncnc(Nc4ccc(OCc5ccccc5)cc4)c3c2)c1`, the inhibition was 1.86% in [1]; 1.74% in experiment [2]; 1.31% in experiment [3]; 2.51% in [4]; 1.71% in [5]; 2.91% in experiment [6]. In addition, the inhibition is 2.02% in experiment [7]; 1.53% in [8]; 3.24% in [9]; -3.62% in experiment [10]; -1.98% in experiment [11]; 1.27% in experiment [12]. Besides, the inhibition in experiment [13] was 3.49%; in [14] it was 0.65%; in [15], 2.1%; in experiment [16], 0.39%; in experiment [17] it was 3.6%; in experiment [18], 3.24%. The inhibition in experiment [19] was 1.86%; in [20], -0.2%.

Regarding `N#Cc1c(NC(=O)CN2CCOCC2)sc2c1CCCC2`, the inhibition was 6.04% in experiment [1]; 4.84% in experiment [2]; 6.07% in experiment [3]; 4.8% in [4]; 4.23% in experiment [5]; 3.4% in [6]. The inhibition was 4.28% in experiment [7]; 6.96% in [8]; 8.06% in experiment [9]; 5.84% in experiment [10]; 0.79% in experiment [11]; 6.39% in experiment [12]. Further, the inhibition in [13] was 5.4%; in [14], 4.75%; in experiment [15], 5.34%; in experiment [16] it was 5.33%; in experiment [17] it was 7.63%; in experiment [18], 1.09%. Besides, the figures for the inhibition in experiment [19] and in experiment [20] were 2.7% and 4.98%, respectively.

Turning to `CCn1c(-c2nonc2N)nc2c(C#CC(C)(C)O)nc(OC[C@H](N)c3ccccc3)cc21`, the inhibition in experiment [1] was found to be 5.45%; in experiment [2], 1.72%; in [3], 4.23%; in experiment [4] it was 2.55%; in experiment [5], 0.95%; in [6] it was 3.52%. For the same compound, the inhibition was 4.36% in [7]; 0.77% in [8]; 2.97% in [9]; -2.75% in [10]; -0.33% in experiment [11]; 2.31% in experiment [12]. Further, the inhibition in [13] was 2.26%; in experiment [14], 1.23%; in experiment [15] it was 3.05%; in [16], -3.58%; in [17] it was -0.97%; in experiment [18], 1.87%. The inhibition in experiment [19] is 12.1%; in [20], 1.29%.

`O=C(O[C@H]1CN[C@H](C#Cc2cc3ncnc(Nc4ccc(Cc5ccccc5)cc4)c3s2)C1)N1CCOCC1`: the inhibition in experiment [1] stood at 2.93%; in experiment [2] it was 2.83%; in [3], 0.75%; in experiment [4], 0.31%; in experiment [5] it was 1.96%; in experiment [6], 0.69%. Also, the inhibition is 0.19% in experiment [7]; 1.15% in experiment [8]; 1.72% in experiment [9]; -2.04% in experiment [10]; -1.05% in experiment [11]; 0.77% in experiment [12]. Also, the inhibition in [13] was 1.9%; in experiment [14] it was 0.05%; in experiment [15] it was 1.12%; in experiment [16] it was -3.24%; in [17], -1.41%; in experiment [18] it was 0.36%. In addition, the values for the inhibition in [19] and in experiment [20] were -0.46% and 0.27%, respectively.
